Data as given in the supplement of paper PMC3334620.
Over roughly 33,000 sequences, “E-score (-0.5 to 0.5)” has its median near -0.011; the highest 2% begin near 0.28. Only a selection was taken, and the highest values are over-represented in it overall.

Biological target: T1, Gcr1 (UniProt P07261)
T1 sequence: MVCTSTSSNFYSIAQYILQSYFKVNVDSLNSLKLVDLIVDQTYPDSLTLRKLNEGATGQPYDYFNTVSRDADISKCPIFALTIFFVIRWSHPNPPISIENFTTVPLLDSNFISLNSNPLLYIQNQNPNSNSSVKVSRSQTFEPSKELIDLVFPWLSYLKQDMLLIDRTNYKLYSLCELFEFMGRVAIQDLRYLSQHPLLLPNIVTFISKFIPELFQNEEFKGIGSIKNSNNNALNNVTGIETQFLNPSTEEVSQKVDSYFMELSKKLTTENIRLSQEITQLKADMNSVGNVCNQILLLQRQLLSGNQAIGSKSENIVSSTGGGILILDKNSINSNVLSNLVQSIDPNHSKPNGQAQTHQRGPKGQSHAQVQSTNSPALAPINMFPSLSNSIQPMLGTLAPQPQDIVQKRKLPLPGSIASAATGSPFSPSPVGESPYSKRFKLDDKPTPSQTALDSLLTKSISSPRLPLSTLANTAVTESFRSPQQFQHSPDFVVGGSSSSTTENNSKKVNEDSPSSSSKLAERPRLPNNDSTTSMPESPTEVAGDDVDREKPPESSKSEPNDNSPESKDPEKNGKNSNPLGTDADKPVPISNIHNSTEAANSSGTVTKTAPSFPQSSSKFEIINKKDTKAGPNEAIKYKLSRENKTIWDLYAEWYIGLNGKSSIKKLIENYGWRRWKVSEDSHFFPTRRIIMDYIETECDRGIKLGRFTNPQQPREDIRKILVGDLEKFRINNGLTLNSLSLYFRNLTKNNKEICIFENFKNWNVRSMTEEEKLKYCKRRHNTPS
Assay: PBM E-score (8-mer binding enrichment) (E-score (-0.5 to 0.5)); higher = stronger / more preferred TF binding
Details: protein concentration: 100 nM; construct: GST-full length
Outline: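 For each ungapped eight-base word taken together with its reverse complement, the Universal PBM Analysis Suite assigned an E-score. Binding data came from GST-tagged yeast transcription factors, applied at about 100-200 nM, on universal all-10-mer Agilent arrays made double-stranded by primer extension. Fluorescent anti-GST marked bound protein, and scans were normalised with masliner.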

| Sequence | PBM E-score |
| --- | --- |
| ACAGGAAG | 0.455 |
| AGCACGCT | -0.123 |
| AGGGTGCC | 0.39 |
| ACTCTTCA | -0.15 |
| ACTCCTTA | 0.0309 |
| CGAACCCC | 0.0243 |
| TCGGGACA | -0.0131 |
| ATCCGCTC | 0.0142 |
| ATAGTGTG | 0.106 |
| CGGGATAA | 0.0532 |
| TACCGTAA | 0.0593 |
| ACGTCCAA | 0.00712 |
| AGCACCCG | 0.282 |
| GGTTCCCA | 0.327 |
| AACCCTGT | -0.0296 |
| AGTGCTCC | -0.116 |
| CCATTGGC | 0.0633 |
| TATTGGAA | 0.288 |
| ACCCTGCG | -0.0486 |
| ATTACTGA | -0.0681 |
| GGCTGCTA | 0.318 |
| CTTAGATA | 0.0548 |

| Sequence | PBM E-score |
| --- | --- |
| GCCTTCGA | -0.126 |
| CGCACCTA | 0.0792 |
| CATTTAAA | 0.287 |
| AATGTGAT | -0.0732 |
| AATGGAAT | 0.301 |
| GCGGCCCC | 0.19 |
| GTCACCAA | 0.0813 |
| AGTCGAGC | -0.0406 |
| GGCACCAC | 0.249 |
| GGGGGACA | 0.0151 |
| CGGTCTAG | -0.167 |
| GGCTCGCA | -0.137 |
| ACCAACGG | -0.0789 |
| TCGTCCCA | -0.0947 |
| CTGGATTC | 0.361 |
| AACCAGAC | -0.0315 |
| GATGCGGA | 0.033 |
| GTAAAGGA | 0.149 |
| CTTCCTCA | 0.264 |
| CAAGACGC | 0.238 |
| AGGGCTTC | 0.339 |
| CGAGTAGC | -0.018 |

| Sequence | PBM E-score |
| --- | --- |
| CCTTCCAC | 0.208 |
| CGCAGCAG | 0.0351 |
| CGGGCACA | -0.0928 |
| CGATGCCA | 0.156 |
| ATATACTA | 0.174 |
| CCTGTAGA | 0.283 |
| AGTAACTC | -0.155 |
| AATAAGAT | 0.0233 |
| AATAGAGA | -0.0168 |
| CGTGGGGA | 0.0446 |
| AAGCACCT | 0.106 |
| CCGGAAGA | 0.043 |
| AGGAGCCC | 0.294 |
| ATTTAGGG | 0.196 |
| ACATACTG | 0.0904 |
| CGGGCTGA | -0.241 |
| AGAGCAGC | 0.0483 |
| AGACATTA | -0.0316 |
| CTAGTGGA | 0.298 |
| AGCTAATA | 0.0193 |
| GCATCCCC | 0.351 |
| CATTGGAA | 0.106 |

| Sequence | PBM E-score |
| --- | --- |
| GAGGTGCC | 0.281 |
| CCCGGGAC | 0.21 |
| CCCAGCTA | -0.0278 |
| GAACCGGA | 0.183 |
| ACTGGGTC | -0.0289 |
| AGGCACCG | 0.04 |
| CTGCGCCA | -0.135 |
| CCATCCCA | -0.053 |
| AGGGCTTG | -0.209 |
| CACCACTA | 0.298 |
| CCCATAGC | -0.16 |
| CCATCGTA | -0.145 |
| CCGCATCA | 0.103 |
| CTGTCTTA | 0.0396 |
| CCGTCTAA | 0.0045 |
| CAGGATGG | -0.132 |
| CCATCCCC | 0.0989 |
| CCCCAGAG | -0.0817 |
| GGGCGCCC | 0.459 |
| CCGGCGCA | -0.0778 |
